Source: PubChem BioAssay
Shown are actives, neighbours in structure and some others; about 2.2% of the full set was active somewhere.
Beta apoptosis = beta cell apoptosis inhibition | INS-1E cytokine-induced death, ATP luminescence, 48 h; percent of positive-control rescue, neutral wells zero | protection from apoptosis, % (no concentration beside the values) | 0.8% of 300,000 active | AID 435005;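 active = Every replicate reaches about 75%, or at least half do and their mean reaches it too, limit read from the data; inconclusive = At least half of replicates reach the limit but their mean does not; inactive = Under half of replicates reach the limit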;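 note: higher means more ATP so stronger rescue from cytokine killing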
CSC inhib = cancer stem cell inhibition. 1.1% of 300,000 active. inhibition, % at 7.5 µM. AID 2717. cancer stem cell-like cells viability, luminescence; in the data active = inhibition above about 75%; inconclusive = no clear call, values can overlap the other calls; tested in HMLE shEcad cells
Shn3 inh set2 = inhibitors of Schnurri-3 3'UTR reporter in osteoblasts | Clone20 osteoblast Shn3 3'UTR firefly luciferase, 24 h | inhibition, % at 12.5 µM | 0.52% of 360,000 active | AID 588674;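 active = mean inhibition of at least 75% with every replicate also reaching 75%; inconclusive = mean inhibition at least 75% but some replicate below; inactive = mean inhibition below 75%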
PfHsp90 yeast 2 = reduces growth (ATP signal) of yeast expressing P. falciparum Hsp90; S. cerevisiae expressing PfHsp90, BacTiter-Glo ATP, 48 h; yeast lacking PDR1 and PDR3 efflux regulators; AID 504621; 0.32% of 310,000 active; inhibition, % at 9.4 µM;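 active = every replicate shows inhibition above about 80%, whatever the replicate mean, limit read from the data; inconclusive = mean inhibition reaches the set limit but some replicate falls short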
Calb FLC = affects C. albicans growth with fluconazole | AID 1979 | growth inhibition, % (no concentration beside the values) | C. albicans CaCi-2 (fluconazole-resistant clinical isolate) + fluconazole, Alamar Blue growth, 48 h | 0.57% of 300,000 active;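 active = growth inhibition above about 58% in most replicates, limit read from the data, passing the limit was not always enough; inconclusive = exactly half the replicates above a set limit; inactive = most replicates below a set limit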;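 note: all wells also contain fluconazole at 8 µg/ml as a sub-toxic cotreatment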
Each line names hits and unclear results; the compound was inactive in the other large screens.

C=C1C(=O)O[C@@H]2C[C@@H](C)[C@@H]3C=CC(=O)[C@@]3(C)[C@@H](OC(=O)CC(=O)O[C@H]3[C@@H]4C(=C)C(=O)O[C@@H]4C[C@@H](C)[C@@H]4C=CC(=O)[C@]43C)[C@H]12	Beta apoptosis 132, CSC inhib 122, Shn3 inh set2 96
Cc1ccc(-n2c(O)c(/C=N/Nc3ccccc3)c(=O)[nH]c2=O)cc1C	none (no result: Shn3 inh set2, PfHsp90 yeast 2)
COC(=O)C1CN(C#N)N(c2ccc(Cl)cc2)C12c1ccccc1-c1ccccc12 (configuration not stated)	Beta apoptosis 112.0, Shn3 inh set2 96.8, PfHsp90 yeast 2 96.1
C[C@H]1CCC/C=C/C2C[C@H](O)CC2[C@H](O)/C=C/C(=O)O1 (some centres not stated)	Beta apoptosis 99.5, CSC inhib 113.0, Shn3 inh set2 93.7 (no result: Calb FLC)
CC1(C)C(c2ccccc2)=NC(c2cccnc2)N1O (configuration not stated)	none
O=C(/C=C/c1ccc2c(c1)OCO2)c1c(O)n(CCC2=CCCCC2)c(=O)[nH]c1=O	CSC inhib 84.2 (no result: Calb FLC)
COc1ccc(/C=C/C(=O)c2c(O)n(CCC3=CCCCC3)c(=O)[nH]c2=O)cc1	CSC inhib 119.5
CCn1nc(-c2ccccc2)nc2c(=O)n(C)c(=O)nc1-2	Beta apoptosis 107.5, PfHsp90 yeast 2 107.3, Calb FLC 89.5
O=C1CC(=O)N(c2ccccc2)C(=O)N1	none (no result: Beta apoptosis, CSC inhib, Calb FLC)
CN1C(=O)/C(=C/c2ccc(Cl)s2)C(=O)NC1=S	PfHsp90 yeast 2 93.9
N#CC12c3ccccc3C(=O)N1Cc1cnnn1-c1ccccc12 (configuration not stated)	none (no result: Beta apoptosis, CSC inhib, PfHsp90 yeast 2, Calb FLC)
CCCCCCC(C)(C)c1ccc([C@@H]2C[C@H](O)CC[C@H]2CCCO)c(O)c1	CSC inhib 103 (no result: Calb FLC)
C[C@]12CC[C@H](O)C[C@H]1CC[C@@H]1[C@@H]2C[C@@H](O)[C@]2(C)[C@@H](C3=CC(=O)OC3)CC[C@]12O	CSC inhib 84.4 (no result: Calb FLC)
O=C(NC(=O)N1CCC2(CC1)OCCO2)c1ccc(Cl)cc1	none
Cc1ccc(-c2cc(-c3ccccc3)cc(-c3ccccc3)[n+]2-c2ccc(C(=O)O)cc2)cc1	none
CC12CCC(O)CC1CCC1C2CCC2(C)C(C3=CC(=O)OC3)CCC12O (configuration not stated)	none (no result: Beta apoptosis, CSC inhib, Calb FLC)
Cc1cccc(OP(=O)(NCc2ccccc2)Oc2cccc(C)c2)c1	none
COC(=O)C1=C(c2cccc(OC)c2OC)C[C@@H]2CC[C@H]1N2C(=O)NC(C)C	none
CCN(CC)S(=O)(=O)c1cc(NC(=O)C(C)N2CC=C(c3ccccc3)CC2)ccc1C (configuration not stated)	none
C=C1C(=O)OC2CC(C)C3C=CC(=O)C3(C)C(O)C12 (configuration not stated)	Shn3 inh set2 97 (no result: Beta apoptosis, CSC inhib, Calb FLC)
NC(N)=N/N=C/c1ccc(N(c2ccccc2)c2ccccc2)cc1	Beta apoptosis 110, CSC inhib 110, Shn3 inh set2 95, Calb FLC 94
CN(C)Cc1c[nH]c2ccccc12	none (no result: Calb FLC)
O=C1NC(=O)N(c2ccccc2)C(=O)/C1=C/C=C/c1ccco1	CSC inhib 88
CC(C)(C)C(=O)O[C@H]1CC[C@@]2(C)C(=CC(=O)C3C2CC[C@]2(C)C(=O)[C@@H](F)CC32)C1 (some centres not stated)	none (no result: Calb FLC)
CC1CCN(C(CC(=O)c2ccccc2)C(=O)c2ccccc2)CC1 (configuration not stated)	PfHsp90 yeast 2 113 (no result: Beta apoptosis, CSC inhib, Calb FLC)
CC(C)CCn1c(N)c(C(=O)NCc2cccs2)c2nc3ccccc3nc21	CSC inhib 77
C#CCNc1ccncc1S(=O)(=O)NC(=O)NC(C)C	none
O=C(COc1ccc(Br)cc1)N1CCN(Cc2c[nH]c3ccccc23)CC1	Beta apoptosis 106.4
Clc1ccc(C(c2ccc(Cl)cc2)n2cc[n+](CC(OCc3ccc(Cl)cc3Cl)c3ccc(Cl)cc3Cl)c2)cc1 (configuration not stated)	Beta apoptosis 121.5, CSC inhib 107.1, Shn3 inh set2 87.2, PfHsp90 yeast 2 107.4 (no result: Calb FLC)
Cc1nc2ccccc2c(=O)n1-c1c(Cl)cccc1Cl	none (no result: Beta apoptosis, CSC inhib, PfHsp90 yeast 2, Calb FLC)
C=C1C(=O)O[C@H]2C[C@@H](C)[C@@H]3C=CC(=O)[C@@]3(C)C[C@H]12	Beta apoptosis 104, CSC inhib 89 (no result: Shn3 inh set2, PfHsp90 yeast 2)
CCN(CCCl)c1cc(CN(C)C)cc(NC(=O)c2ccc(C(=O)Nc3cc(CN(C)C)cc(N(CC)CCCl)c3)cc2)c1	Shn3 inh set2 96.2 (no result: Beta apoptosis, CSC inhib, Calb FLC)
Cc1ccc(N2C(=O)NC(=O)/C(=C\C=C\c3ccco3)C2=O)cc1	CSC inhib 79
COC(=O)C1=C(c2ccc(F)cc2OCc2ccccc2)C[C@@H]2CC[C@H]1N2C(=O)NC1Cc2ccccc2C1	Shn3 inh set2 87 (no result: Calb FLC)
Clc1cccc(CNCCc2c[nH]c3ccccc23)c1	none
COC(=O)C1=C(c2cc3ccccc3s2)C[C@@H]2CC[C@H]1N2C(=O)NCc1ccc(F)cc1	none
CN1CCC2(O)OCCCC2C1 (configuration not stated)	none
C=C1C(=O)OC2C1CCC(C)C1(O)C=CC(=O)C21C (configuration not stated)	none (no result: Beta apoptosis, CSC inhib, Calb FLC)
O=C(Cc1ccccc1)OC(COCc1ccccc1)CN1CCOCC1 (configuration not stated)	none
Clc1ccc(COC(Cn2ccnc2)c2ccc(Cl)cc2Cl)cc1 (configuration not stated)	PfHsp90 yeast 2 83.0 (no result: Calb FLC)
O=C(c1ccco1)N1Cc2ccccc2-n2nncc2C1	none (no result: Beta apoptosis, CSC inhib, PfHsp90 yeast 2, Calb FLC)
CC(C)(O)/C=C/C(=O)C(C)(O)C1C(O)CC2(C)C3CC=C4C(C=C(O)C(=O)C4(C)C)C3(C)C(=O)CC12C (configuration not stated)	Shn3 inh set2 89 (no result: Beta apoptosis, CSC inhib, Calb FLC)
C=C1C(=O)O[C@H]2[C@H]1[C@H](OC(=O)CC(=O)O[C@@H]1C[C@@H](C)[C@@H]3C=CC(=O)[C@@]3(C)[C@H]3OC(=O)C(=C)[C@H]13)C[C@@H](C)[C@H]1C=CC(=O)[C@]12C	none
CCN(CC)C(=O)c1ccc(NC(=O)c2cccc(C(F)(F)F)c2)cc1	none
Cc1ccc(-c2cc(-c3ccc(C)cc3)[n+](-c3ccc(C(=O)O)cc3)c(-c3ccc(C)cc3)c2)cc1	none
CCCC(C)C(=O)NC1CCSC1=O (configuration not stated)	none (no result: PfHsp90 yeast 2)
COc1ccc(C(=O)C2CCCN(C3CSCCSC3)C2)c(OC)c1 (configuration not stated)	CSC inhib 77.5
COc1ccc2c(c1OC)CN1CCc3cc4c(cc3[C@H]1C2)OCO4	none (no result: Calb FLC)
O=c1[nH]c2ccccc2n1C1CCN(CCCC(c2ccc(F)cc2)c2ccc(F)cc2)CC1	CSC inhib 98 (no result: Calb FLC)
O=[N+]([O-])c1ccc(C2[C@H]3C(c4ccccc4)=NC4(CCCC4)N23)cc1 (some centres not stated)	Calb FLC 99
CC(C)=CCN1CC[C@@]2(C)c3cc(O)ccc3CC1C2C (some centres not stated)	none (no result: Beta apoptosis, CSC inhib, PfHsp90 yeast 2, Calb FLC)
Cc1ccc(N2C(=O)NC(=O)/C(=C\C=C\c3ccco3)C2=O)cc1C	Beta apoptosis 97, Shn3 inh set2 inconclusive
COc1ccc(-c2cc(-c3ccccc3)[n+](C)c(-c3ccccc3)c2)cc1	Beta apoptosis 109, Calb FLC 103
C=C1C(=O)O[C@@H]2C[C@@H](C)[C@@H]3C4OC4C(=O)[C@@]3(C)[C@@H](O)[C@H]12 (some centres not stated)	Beta apoptosis 104, CSC inhib 75, Calb FLC 77
C[C@]12CCC3C(CC[C@H]4C[C@@H](O)CC[C@]34C)C1[C@H]1CN=N[C@H]1[C@@H]2O (some centres not stated)	none (no result: Calb FLC)
CC1CC(C)(O)CC(C(O)CC2CC(=O)NC(=O)C2)C1=O (configuration not stated)	Shn3 inh set2 93.9 (no result: Beta apoptosis, CSC inhib, Calb FLC)
C[C@H]1CCC[C@H](O)CCCCCc2cc(O)cc(O)c2C(=O)O1	none (no result: Calb FLC)
